Out of some 1,500 compounds screened, about 460 (31%) were called active. Inconclusive results (about 1%) are left out.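 How the source made its calls: active means curve reaches 40% activation over neutral controls at an AC40 no higher than the top valid tested concentration; inconclusive means no clear call, values can overlap the other calls; inactive means signal moving opposite to the expected increase, and the rest.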 Not all results are given here. Potency and affinity values are given separately.
experiment: GLuc-reported insulin release enhancers, glucose-stimulated beta cells – cell-based, INS-1E, Gaussia luciferase, luminescence, cherry-pick, set 2, dose response (AID 977607); settings: INS-1E GLuc insulin secretion reporter, 2-3 h, active compounds read high; at 35 µM, 100% = signal doubled over neutral wells unless noted;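 further: 0% = median of the plate neutral control wells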

Max activation, inactive:
Cc1cccc(NCc2ccccc2)c1 -18.2% [at 0.0016 µM, 100% = signal doubled over neutral wells]
Cc1ccc(NCc2cccc(B(O)O)c2)cc1 -34.5%
COc1ccc(/C=N/Nc2nc(-c3ccc(Cl)cc3)cc(C(F)(F)F)n2)c(OC)c1 30.4%
S=C(NCc1ccccc1)Nc1ccc2cn[nH]c2c1 -24.4% [at 0.046 µM, 100% = signal doubled over neutral wells]
COc1ccccc1C(=O)N/N=C(\C)CC(=O)Nc1ccc2c(c1)OCCO2 15.2% [at 0.005 µM, 100% = signal doubled over neutral wells]
CCOc1ncccc1C(=O)NNC(=O)c1ccccc1-n1cccc1 -7.28% [at 3.8 µM, 100% = signal doubled over neutral wells]
CCOc1ncccc1C(=O)Nc1cccc(S(=O)(=O)NC2=NCCC2)c1 -12.4% [at 0.135 µM, 100% = signal doubled over neutral wells]
CC(Oc1ccccc1Cl)C(=O)Nc1ccc(S(=O)(=O)Nc2nccs2)cc1 (stereo not given) -19.7% [at 0.135 µM, 100% = signal doubled over neutral wells]
CCOc1ncccc1C(=O)NCc1ccc(C)cc1 -15% [at 0.046 µM, 100% = signal doubled over neutral wells]
CNC(=O)c1cc(C(=O)c2ccccc2Br)c[nH]1 25.1% [at 0.135 µM, 100% = signal doubled over neutral wells]
COC(=O)CN(c1cccc(C)c1)S(=O)(=O)c1ccccc1 23.2% [at 0.42 µM, 100% = signal doubled over neutral wells]
O=C(Nc1ccc(F)cc1)N1CCCCN2[C@@H](CO)[C@@H](c3ccc(C#Cc4ccccc4)cc3)[C@@H]2C1 21.6% [at 0.0016 µM, 100% = signal doubled over neutral wells]
CCN(CC(=O)Nc1ccccc1OC)C(=O)C1CCCC1 -15.2% [at 3.8 µM, 100% = signal doubled over neutral wells]
O=C1CC(NS(=O)(=O)c2cccs2)CN1c1cccc(F)c1 (stereo not given) -15.9% [at 11 µM, 100% = signal doubled over neutral wells]
C=CCNC(=O)COc1coc(CN2CCN(C(=O)c3ccco3)CC2)cc1=O -8.4% [at 0.046 µM, 100% = signal doubled over neutral wells]
CCn1ncc2c1C(=O)NC1c3ccccc3C(=O)N21 (stereo not given) -17.7% [at 0.0016 µM, 100% = signal doubled over neutral wells]
c1ccc2nc3c(nc2c1)c1ccccc1n3CCN1CCOCC1 -14.9% [at 0.005 µM, 100% = signal doubled over neutral wells]
CC(=O)Nc1nc(C)nc(-c2ccccc2OC(C)=O)n1 -19.4% [at 0.046 µM, 100% = signal doubled over neutral wells]
O=c1c2ccccc2nc(-c2ccco2)n1/N=C/c1ccco1 -20.6% [at 0.0016 µM, 100% = signal doubled over neutral wells]
O=c1c2ccccc2nc(-c2ccco2)n1Cc1ccccc1 -18.2% [at 0.046 µM, 100% = signal doubled over neutral wells]
CSc1ncccc1C(=O)NCCc1ccccc1F 23.1% [at 3.8 µM, 100% = signal doubled over neutral wells]
COCCOc1ccc(C(F)(F)F)cc1NC(=O)c1ccccc1F -23.9% [at 3.8 µM, 100% = signal doubled over neutral wells]
O=C(NCCCNc1ccnc2cc(Cl)ccc12)c1ccccc1F -28.3%
O=S(=O)(c1cccs1)N1CN(C2CCCCC2)c2nc3ccccc3nc21 -12.2%
Cc1ccc(S(=O)(=O)N(CC(=O)Nc2ccc(C)cc2C)C(=O)N2CCN(C)CC2)cc1 42% [at 0.046 µM, 100% = signal doubled over neutral wells]
Cc1ccc(OCC(=O)NNC(=O)CCC(=O)Nc2ccc(C)cc2C)cc1 -27.6% [at 3.8 µM, 100% = signal doubled over neutral wells]
CC(=O)N1CCN(C(=O)COC(=O)c2ccc(S(C)(=O)=O)cc2)CC1 25.9%
CCSc1nnc(NC(=O)c2csc(C)c2)s1 -21.3% [at 0.0016 µM, 100% = signal doubled over neutral wells]
CCC(=O)Nc1nnc(Sc2ccc(N(C)C)cc2)s1 -22.3% [at 0.046 µM, 100% = signal doubled over neutral wells]
CCC(CC)NC(=O)CN1CCN(S(=O)(=O)c2cccs2)CC1 -15.7% [at 3.8 µM, 100% = signal doubled over neutral wells]
Cc1nnc2c(NCCC(C)C)nc3ccccc3n12 -15%
CC1(C)Cc2c(cnn2-c2ccccc2)C(NC(=O)CCN2CCCC2=O)C1 (stereo not given) -18.4%
Cc1ccc(-n2ncc3c2CC(C)(C)CC3NC(=O)CCCN2CCCC2=O)cc1 (stereo not given) -26.8% [at 0.046 µM, 100% = signal doubled over neutral wells]
CCn1nc(NC(=O)c2ccco2)c2cc3ccccc3nc21 61.7% [at 11 µM, 100% = signal doubled over neutral wells]
CCCn1nc(NC(=O)c2ccco2)c2cc3ccccc3nc21 -15.7% [at 0.0016 µM, 100% = signal doubled over neutral wells]
CCOc1ccc(CCNC(=O)CCNC(=O)c2ccco2)cc1OCC 12.9% [at 3.8 µM, 100% = signal doubled over neutral wells]
CC1(C)CC(=O)C(C=NC2CC(C)(C)NC(C)(C)C2)=C(O)C1 -17.1% [at 0.005 µM, 100% = signal doubled over neutral wells]
CCSc1nnc(-c2cccnc2)n1-c1ccc(C)c(Cl)c1 -13.6% [at 0.0016 µM, 100% = signal doubled over neutral wells]
CN(c1ccc(C(=O)N2CCN(Cc3ccccc3)CC2)cc1)S(=O)(=O)c1ccccc1 -44.5%
O=C(CN1C(=O)CCC1=O)Nc1cccc2c1C(=O)NC2=O -14.9% [at 1.2 µM, 100% = signal doubled over neutral wells]
O=C(NNC1CCN(Cc2ccccc2)CC1)c1ccccc1 -25% [at 3.8 µM, 100% = signal doubled over neutral wells]
CN(Cc1ccc(OCC(O)CN(C)Cc2ccccc2)cc1)Cc1nccn1C (stereo not given) -10.6% [at 0.0016 µM, 100% = signal doubled over neutral wells]
N=c1n(CCN2CCCCC2)c2ccccc2n1CC(O)COc1ccccc1 (stereo not given) -22.3% [at 1.2 µM, 100% = signal doubled over neutral wells]
Cc1cccc2[nH]c3c(N4CC=C(c5ccc(F)cc5)CC4)ncnc3c12 18.7% [at 1.2 µM, 100% = signal doubled over neutral wells]
FC(F)(F)c1cc(-c2ccccc2)nc(-n2cc(Cl)cn2)n1 -21.3% [at 0.015 µM, 100% = signal doubled over neutral wells]
CCN(C[C@H]1N[C@@](CC)(C(=O)OC)[C@H]2C(=O)N(C)C(=O)[C@@H]12)S(=O)(=O)c1ccc(OC)cc1 -12.8% [at 0.42 µM, 100% = signal doubled over neutral wells]
COc1ccc(F)cc1C(=O)C1CCCN(C(=O)c2ccc(C(C)=O)s2)C1 (stereo not given) -19.8%
COc1ccc(C(=O)C2CCCN(Cc3cccn3-c3nccs3)C2)cc1OC (stereo not given) -15.9% [at 0.005 µM, 100% = signal doubled over neutral wells]
CC(C)C[C@H](NC(=O)c1nc[nH]c1C(=O)NC1CCN(C(=O)OC(C)(C)C)CC1)C(=O)OC(C)(C)C 60.6%
CCOC(=O)c1[nH]cnc1C(=O)NC(C)C -21.9% [at 0.135 µM, 100% = signal doubled over neutral wells]
CN1C(=O)NC(c2ccc(O)cc2)C2=C1CN(c1ccccc1)C2=O (stereo not given) -22.4% [at 3.8 µM, 100% = signal doubled over neutral wells]
CC(C)c1c(C(=O)N/N=C/c2cccc3ccccc23)nnn1-c1nonc1N -43.8%
O=C(COc1ccccc1Cl)NNC(=O)c1ccc2nc[nH]c2c1 15.8% [at 1.2 µM, 100% = signal doubled over neutral wells]
COC(=O)C[C@@H]1OC[C@H](C(C)C)N1S(=O)(=O)c1ccc(C)cc1 -15.5%
O=C(COC(=O)c1ncc(Cl)c(Cl)c1Cl)NC1CCS(=O)(=O)C1 (stereo not given) -18.3%

— PubChem BioAssay AID977607 (Broad Institute, 2014)
